# Screening data (PubChem BioAssay)
# Hits are enriched below; roughly 0.9% of the tested compounds scored in any of these assays.
# PPARg SRC-2 ag: agonists of PPARg-SRC-2 recruitment, primary screen, biochemical, HTS; Peroxisome proliferator-activated receptor gamma (Homo sapiens), P37231; PPARgamma LBD-SRC-2 recruitment; activation, % at 8 µM; 200,000 compounds, 0.34% hits
# PPARg SRC-3 ag: PPARgamma agonists recruiting SRC-3 coactivator, primary screen, biochemical; biochemical PPARgamma/SRC-3 coactivator recruitment assay; activation, % at 8 µM; 200,000 compounds, 0.26% hits; in the data active = activation above about 23%
# PPARg SRC1 recr: PPARgamma agonists recruiting SRC-1 coactivator, primary screen, biochemical; PPARgamma-SRC-1 coactivator recruitment biochemical assay; activation, % at 8 µM; 200,000 compounds, 0.41% hits; Peroxisome proliferator-activated receptor gamma (Homo sapiens), P37231; in the data active = activation above about 19%
# SRC1 TRFRET art: TR-FRET detection interference compounds, primary screen, artefact control for PPARgamma SRC-1 recruitment agonists, biochemical, TR-FRET emission ratio; 99,000 compounds, 0.34% hits; AID 1051, 2008; TR-FRET ratio at 8 µM; TR-FRET detection artefact counter-screen; active compounds read high; in the data active = TR-FRET ratio above about 2300
# SRC2 TRFRET art: TR-FRET signal artefacts, primary screen, artefact control for PPARgamma SRC-2 agonist project, biochemical. TR-FRET artefact counter-screen; active compounds read high. TR-FRET ratio at 8 µM. 200,000 compounds, 0.4% hits. AID 1049, 2008; in the data active = TR-FRET ratio above about 2000
# SRC3 TRFRET art: TR-FRET detection interference compounds, artefact control for PPARgamma SRC-3 recruitment agonists, biochemical, TR-FRET ratio. TR-FRET ratio at 8 µM. 99,000 compounds, 0.39% hits. TR-FRET artefact counter-screen, PPARgamma/SRC-3 format; active compounds read high; in the data active = TR-FRET ratio above about 2000
# PPARg SRC2 conf: agonists of PPARgamma SRC-2 coactivator recruitment, confirmation, biochemical, HTS; biochemical SRC-2 recruitment by PPARgamma; 790 compounds, 52% hits; activation, % at 8 µM; shares compounds with PPARg SRC-3 ag
# PPARg SRC1 ag: PPARgamma agonists recruiting SRC-1 coactivator, confirmation, biochemical; shares compounds with PPARg SRC-3 ag; PPARgamma–SRC-1 coactivator recruitment biochemical assay; activation, % at 8 µM; 790 compounds, 43% hits; AID 1300, 2008; in the data active = activation above about 20%
# PPARg SRC3 ag: PPARgamma-driven SRC-3 coactivator recruitment agonists, confirmation, biochemical | shares compounds with PPARg SRC-3 ag | biochemical PPARgamma-SRC-3 coactivator recruitment, agonist mode | activation, % at 8 µM | 790 compounds, 29% hits; in the data active = activation above about 24%
# Numbers stand for hits; n = inactive; x = not tested or not shown. Rule as the data show it, unless noted: active = activation above about 22%; inactive = the rest.
SMILES,PPARg SRC-2 ag,PPARg SRC-3 ag,PPARg SRC1 recr,SRC1 TRFRET art,SRC2 TRFRET art,SRC3 TRFRET art,PPARg SRC2 conf,PPARg SRC1 ag,PPARg SRC3 ag
O=C(COC(=O)c1ccccc1O)Nc1ncc(Cl)cc1Cl,n,n,n,n,n,n,x,x,x
O=C(C[n+]1ccc(CCSc2ccc(F)cc2)cc1)c1ccccc1,n,n,n,n,n,n,x,x,x
CCOc1ccc(C(=O)C[n+]2ccccc2C)cc1,n,n,n,n,n,n,x,x,x
O=S(=O)(Cc1ccc(Cl)cc1)c1ccccc1-c1nnc(-c2ccccc2)o1,26,n,n,x,2006,x,n,n,n
Cc1c2c(nc3ccccc13)CCC(C)C2 (stereo not drawn),n,n,n,n,n,n,x,x,x
CCCC1O[C@@H]2CC3C4CCC5=CC(=O)C=C[C@]5(C)C4C(OC(C)=O)C[C@]3(C)[C@]2(C(=O)COC(C)=O)O1 (stereo partly drawn),38,47,60,x,n,x,42,49,48
CCC(=O)Nc1cccc(-c2nc3ccccc3c(=O)o2)c1,n,n,19,x,n,x,n,n,n
N#Cc1c(-c2ccccc2)nc(SCC(=O)Nc2ccccc2)[nH]c1=O,n,n,n,n,n,n,x,x,x
CCCc1cc(=O)oc2cc(C)cc(O)c12,27.6,27.1,n,x,2043,x,n,n,n
CC(=O)Oc1cc2cccc(OC(C)=O)c(=O)c2c(OC(C)=O)c1OC(C)=O,n,n,n,n,n,n,n,n,n
COc1ccccc1Cn1c(=O)c2ccccc2n2c(SCc3csc(C)n3)nnc12,n,n,n,n,n,n,x,x,x
S=c1[nH]nc(-c2cccnc2)o1,n,n,n,x,n,x,x,x,x
S=c1[nH]nc(-c2ccccn2)n1/N=C/c1ccc(-c2ccccc2Br)o1,129.3,69.2,69.1,5322,4475,4805,82.1,60.3,52.8
Cc1ccc(CN2CCN(Cc3ccc(Oc4ncccn4)cc3)CC2CCO)cc1 (stereo not drawn),n,n,n,n,n,n,x,x,x
CN1CCc2nc3sc(C(=O)NCc4ccccc4)c(N)c3cc2C1,24,n,n,n,n,n,n,n,n
O=C(CSc1ncnc2c1oc1ccccc12)Nc1cccc(C(F)(F)F)c1,35.3,29.0,20.8,x,2069,x,30.2,20.2,n
COCCN(C(=O)CNC(=O)c1cccs1)C(C(=O)NC(C)(C)C)c1ccccc1 (stereo not drawn),n,n,n,n,n,n,x,x,x
Fc1ccccc1CSc1ncnc2c1oc1ccccc12,n,50.8,45.6,x,2035,x,48.8,38.0,32.2
COc1cnn(-c2ccc(C)cc2)c(=O)c1SCc1ccccc1,n,n,n,x,n,x,x,x,x
COc1cc(C(=O)NCc2ccc3c(c2)OCO3)ccc1OCc1c(C)noc1C,25,n,n,x,n,x,n,n,n
CCCC(C)C(=O)OCC(=O)Nc1ccc(Br)cc1 (stereo not drawn),n,n,n,n,n,n,x,x,x
COc1cccc(CNC(=O)CSc2cc(=O)n(C)c3ccccc23)c1,23,n,42,2682,2371,n,36,25,24
Cc1ccc([N+](=O)[O-])cc1N,n,n,n,n,n,n,x,x,x
O=C(Nc1ccc2oc(-c3ccncc3)nc2c1)c1ccccc1F,46.8,39.5,48.8,x,n,x,n,n,n
COc1ccc(-c2nnc(SCC(=O)c3[nH]c(C)c(C(C)=O)c3C)o2)cc1,n,n,19,x,n,x,n,n,n
SMILES,PPARg SRC-2 ag,PPARg SRC-3 ag,PPARg SRC1 recr,SRC1 TRFRET art,SRC2 TRFRET art,SRC3 TRFRET art,PPARg SRC2 conf,PPARg SRC1 ag,PPARg SRC3 ag
CCN(CC)S(=O)(=O)c1cc(NC(=O)CSc2nc3c(cc2C#N)C(=O)CC(C)(C)C3)ccc1C,n,n,n,n,n,n,x,x,x
Cc1occc1C(=O)N/N=C/c1c[nH]c2ccccc12,n,n,19,x,n,x,n,n,n
CCSc1cnn(-c2ccccc2)c(=O)c1SCC,96,123,68,x,3615,x,65,41,47
CCOC(=O)c1ccc2c(c1)[nH]c(=S)n2CC,28,n,23,2451,n,2330,50,37,30
CCn1cc(/C=N\NC(=O)c2csc3ccccc23)c(C)n1,n,n,n,x,n,x,x,x,x
CCn1c(=O)cc(SCC(=O)Nc2ccc(OC)c(OC)c2)c2ccccc21,42,34,20,x,2203,x,48,33,32
CCn1c(C)nc2cc(S(=O)(=O)N3CCCC3)ccc21,24,n,n,x,n,x,n,n,n
N#Cc1cc(C(=O)c2cc(Br)ccc2O)cn(Cc2ccccc2)c1=O,n,n,31,n,n,n,27,23,n
CCCc1cc(=O)[nH]c(SCC(=O)N(C)Cc2ccccc2)n1,n,n,n,x,n,x,x,x,x
CC(=O)OC[C@H]1O[C@H](C/C=N/OC[C@@H](O)[C@H]2O[C@@H]3OC(C)(C)O[C@@H]3[C@H]2O)C=C[C@@H]1OC(C)=O,n,n,n,n,n,n,x,x,x
N#CCCSc1ncnc2c1oc1ccccc12,41,36,20,x,2279,x,31,21,n
CCOc1ccc(CNc2ccc(N3CCCC3)cc2)cc1,29,n,n,x,n,x,n,n,n
CSc1oc(-c2ccccc2)nc1S(=O)(=O)c1ccc(C)cc1,26,n,n,n,n,2062,25,20,n
CN(Cc1ccccc1)C(=O)CSc1cc(=O)n(C)c2ccccc12,n,31.1,46.3,3203,2656,2514,32.2,22.2,24.3
Cc1onc(-c2ccccc2Cl)c1C(=O)Nc1nnc(-c2ccc(Cl)cc2Cl)s1,n,n,23,x,n,x,31,23,n
Cc1cc2cc(CNC(=O)C3CC3)ccc2n1C,n,n,n,x,n,x,x,x,x
CC(=O)c1cccc(S(=O)(=O)N2CCN(c3nc4cc(C)cc(C)c4cc3C#N)CC2)c1,n,39,26,x,n,x,n,n,n
CCc1cc(=O)oc2cc(C)cc(O)c12,41.6,50.0,37.0,x,2296,x,40.2,27.3,27.2
CCSC1=N/C(=C\c2ccc(OC)cc2)C(=O)N1,n,n,n,n,n,n,x,x,x
